Source: the supplement of paper PMC10338343
± gives the standard deviation. The full ranking holds about 6,600 sequences; the median of “pre-steady-state target cleavage rate” is about 0.07, and the highest 2% start at about 0.72. This excerpt belongs to a sample that is enriched for the highest values.

System: MIWI (PIWIL1) piRISC loaded with Kctd7 piRNA (30 nt)
Experiment: pre-steady-state target cleavage rate (min^-1); MIWI and MILI are mouse PIWI proteins and EfPiwi is from a freshwater sponge; tags in brackets are library labels; higher = faster piRNA-guided slicing of the target
Settings: guide: Kctd7 piRNA 5'p-UGUUAAUCUCUCAGAGAAGGUGACAGUGAU; auxiliary factor: 500 nM mouse GTSF1
Method: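 Cleave-'n-Seq: a library of target RNAs (target site embedded in constant flanks, ACAGCATTCCGCGTTAGTGATATCCG... 5' flank; DNA-blocked outside the site) at 0.1 nM was incubated with 1 nM active mouse MILI or MIWI piRISC (synthetic 5'-monophosphorylated piRNA guide) with or without 500 nM mouse GTSF1 at 33 °C for 1 min to 16 h. Uncleaved targets were sequenced and normalised to non-target controls, and the pooled three trials were fitted to a burst-and-steady-state model to give the pre-steady-state cleavage rate (min^-1; k3 is constrained to at most 1e-4). Sequence is the target site only; target names encode pairing extent (gX:gY) and contiguous / 1-mismatch / 2-mismatch / bulge geometry. Fits with R² ≤ 0 are excluded.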

Sequence	pre-steady-state target cleavage rate
AUCACUGCCACCUUCUCUGAGAGAUUAACA	0.773 ± 0.044
UAGUCUGACACCUUGUCUGAGAGAUUAACA	0.164 ± 0.022
AUCAGCUGUCACCUUCUCUGAGAGAUUAACA	0.792 ± 0.043
UUCACUGUCACGUUCUCUGAGAGAUUAACA	0.681 ± 0.035
AUCACUGUCGACCUUCUCUGAGAGAUUAACA	0.172 ± 0.017
UAGUGAGUCACCUUGCUCUGAGAGAUUAACA	0.332 ± 0.07
UUCACUGUCUCCUUCUCUGAGAGAUUAUCA	0.231 ± 0.035
UACACUGUCACCUUCUCUGAGACUUUAUGA	0.00869 ± 0.0047
UUCACUGUCACAUUCUCUGAGAGAUUAACA	0.682 ± 0.031
AUCUCUGUCACCAUCUCUGAGAGAUUAACA	0.633 ± 0.03
UAGACAGUCACCUUCUCUGAGAGAUUAUCA	0.252 ± 0.029
AUCUGAGUCACCUUCUCUGAGAGAUUAACA	0.652 ± 0.053
UAGUGACAGACCUUCACUGAGAGAUAAACA	0.0224 ± 0.007
UUCACUGUCACCUGCUCUGAGAGAUUAACA	0.645 ± 0.031
UAGACUGUCGCCUUCUCUGAGAGAUUAACA	0.822 ± 0.064
UAGUCUCUCACGUUCUCUGAGAGAUUAACA	0.0195 ± 0.0042
UAGUCUGUCACCAUCUCUGAGAGAUAAACA	0.246 ± 0.025
UAGUGACAGUGGAUCUCUGAGAAAUUAACA	< 0.0001
UACACUGUCACCUUCACUGUGAGAUUAACA	0.116 ± 0.015
AUCACUGUCACCUUCUCCUGAGAGAUUAACA	0.645 ± 0.17
UAGACUGUCACCUUCUCUGUGAGAUUUUGA	0.0048 ± 0.0033
UAGACUGUCACCUUCUCUGAGGGAUUAACA	0.741 ± 0.051
UAAACUGUCACCUUCUCUGAGAGAUUAACA	0.677 ± 0.03
UAGUGACUCCACCUUCUCUGAGAGAUUAACA	0.415 ± 0.04
UUCAGUGUCACCUUCUCUGAGAGAUUUUGA	0.161 ± 0.043

Sequence	pre-steady-state target cleavage rate
UAGUCUGUCACCUUCUCUGAGACAUUAUCA	0.0172 ± 0.0056
AUCCUGUCACCUUCUCUGAGAGAUUAACA	0.744 ± 0.052
UAGACUGUCACACUUCUCUGAGAGAUUAACA	0.607 ± 0.04
UAGUGUCUCACCUUCACUGAGAGAUUAACA	0.276 ± 0.019
UUGACUGUCUCCUUCUCUGAGAGAUUAACA	0.746 ± 0.04
AUCACUGUCACCUUCUCUGAGGGAUUAACA	0.75 ± 0.041
UAGUGACUCACCAAGUCUGAGAGAUAUUGA	< 0.0001
UAGUGACAGUGCUUCUCUGAGAGUUUAACA	0.00896 ± 0.0024
UAGUGAGUCACCUUCUCUGAGAGAAUAUCA	0.124 ± 0.041
AUCACUGUCACGUUCUCUGAGAGAUUAACA	0.821 ± 0.043
UAGUGUGUCACCUACUCUGAGAGAUUAACA	0.598 ± 0.054
UACACUGACACCUUCUCUGUGAGAUUAACA	0.181 ± 0.019
AUCACUGGUCACCUUCUCUGAGAGAUUAACA	0.742 ± 0.047
UAGACUGUCACCUUCUCUGAGAGAUAAUCA	0.0918 ± 0.018
UACACUCACACCUUCUCUGAGAGAUAUUGA	0.0241 ± 0.012
AUCACUGUCACUCUUCUCUGAGAGAUUAACA	0.53 ± 0.035
UAGACUGUCAUCCUUCUCUGAGAGAUUAACA	0.262 ± 0.023
UAGUGACUCACCUUCUCUGAUAGAUUAACA	0.778 ± 0.035
UUCAGUGUCACCUACUCUGAGAGAUUAACA	0.509 ± 0.033
UAGACUGUCACCUGUCUCUGAGAGAUUAACA	0.561 ± 0.036
AACACUGUCACCUUCUCUGAGAGAUUAUGA	0.101 ± 0.021
UUCACUGUCACCUUUUCUGAGAGAUUAACA	0.679 ± 0.028
AUCACUGUCACCUUCAUCUGAGAGAUUAACA	0.275 ± 0.053
UAGUGACUGACCUUCUCUGAGAGAUUAACA	0.363 ± 0.037
UAGACUGUCACCUUCUCUGAGAGAUUAACCA	0.648 ± 0.054

Sequence	pre-steady-state target cleavage rate
UAGUCUUUCACCUUCUCUGAGAGAUUAACA	0.265 ± 0.015
UAGUGUGUCACGUUCUCUGAGAGAAUAACA	0.19 ± 0.037
UAGACUGUCACCUUCUCUCUGAGAUUAACA	0.0118 ± 0.0026
AUCACUGUCACCGUCUCUGAGAGAUUAACA	0.608 ± 0.038
UACACUGUCACCUUCUCUGAGAGAUGUAACA	0.386 ± 0.051
UACACUCUCACCUUCUCUGUGAGAUUAACA	0.141 ± 0.014
UAGCCUGUCACCUUCUCUGAGAGAUUAACA	0.752 ± 0.056
AGCACUGUCACCUUCUCUGAGAGAUUAACA	0.765 ± 0.044
UAGACUGUCACCUCCUCUGAGAGAUUAACA	0.744 ± 0.035
UAGUCUGUCACGCUUCUCUGAGAGAUUAACA	0.506 ± 0.025
UUCACUGUCACCUUCUCCUGAGAGAUUAACA	0.795 ± 0.21
UAGUCUGUCACCUUCUCUGAGUGAUUAUCA	0.015 ± 0.0044
UACACUGUCACCUUGUCUGAGAGUUUAACA	0.442 ± 0.11
UAGACUGUCACCUUGUCUGAGAGAUUUUGA	0.234 ± 0.066
UUCACUGUCUCCUUCUCUGAGAGAUUAACA	0.685 ± 0.036
AUCACUGUCACGUUCACUGAGAGAUUAACA	0.44 ± 0.025
AUCACUGUCAGGUUCUCUGAGAGAUUAACA	0.653 ± 0.043
UACACUGUCACUUCUCUGAGAGAUUAACA	0.577 ± 0.038
AUCACAGUCACCAUCUCUGAGAGAUUAACA	0.771 ± 0.036
UUCAGUGUCACCAUCUCUGAGAGAUUAACA	0.585 ± 0.037
UAGUCUGUCACCGUUCUCUGAGAGAUUAACA	0.651 ± 0.041
UACACUGUCAGCUUCUCUGAGAGAUUAACA	0.655 ± 0.027
UAGUGACUCACCUUCUCUGAGAGGAUUAACA	0.172 ± 0.015
UAGACUAUCACCUUCUCUGAGAGAUUAACA	0.56 ± 0.026
AUCACUGUCACCUAGACUGAGAGAUUAAGA	0.0119 ± 0.0058

Sequence	pre-steady-state target cleavage rate
AUCACUGUCACGUUCUCUCAGAGAUUAACA	0.0868 ± 0.0082
UUCACUGUCACCUUCUCUGAGAGAAAAUGA	0.0429 ± 0.015
UACUGUGUCACCUUCUCUGAGAGAUUAACA	0.63 ± 0.027
UUCACUGUUCACCUUCUCUGAGAGAUUAACA	0.633 ± 0.036
UUACUGUCACCUUCUCUGAGAGAUUAACA	0.743 ± 0.041
AUCCCUGUCACCUUCUCUGAGAGAUUAACA	0.644 ± 0.051
UACACUGGUCACCUUCUCUGAGAGAUUAACA	0.676 ± 0.038
AUCACUGUCACCUUGUCUGAGAGAUAAACA	0.552 ± 0.085
UUCUGUGUCACCUUCUCUGAGAGAUUAACA	0.224 ± 0.022
UUGACUGUCACCUUCUCUGAGAGAUUAAGA	0.257 ± 0.034
UUCACUGUCACUUUCUCUGAGAGAUUAACA	0.691 ± 0.026
AUCACUGUCACCUGUCUCUGAGAGAUUAACA	0.651 ± 0.038
AUCACUGUCACAUUCUCUGAGAGAUUAACA	0.799 ± 0.035
AUGACUGUCUCCUUCUCUGAGAGAUUAACA	0.623 ± 0.037
AUCACUGUCACCAUCUCUGAGAGAUUAAGA	0.184 ± 0.032
AUCACUGUCACCUGCUCUGAGAGAUUAACA	0.673 ± 0.026
AUCACUGUCACCGUUCUCUGAGAGAUUAACA	0.774 ± 0.052
UAGACUGUCAACUUCUCUGAGAGAUUAACA	0.726 ± 0.049
UAGAGAGUCACCUUCUCUGAGAGAUUAACA	0.797 ± 0.035
UAGACUCGUCACCUUCUCUGAGAGAUUAACA	0.687 ± 0.041
UUCUCUGUCACCAUCUCUGAGAGAUUAACA	0.514 ± 0.023
UUCAACUGUCACCUUCUCUGAGAGAUUAACA	0.733 ± 0.039
UUCUCUGUCAGCUUCUCUGAGAGAUUAACA	0.586 ± 0.028
AUCACUGUUCACCUUCUCUGAGAGAUUAACA	0.79 ± 0.046
